Vif-A3F inh – inhibitors of Vif-A3F interaction; HeLa A3F-eYFP + Vif (tagged APOBEC3F with the HIV-1 protein that degrades it), YFP fluorescence increase; Potency, µM (doses to about 46.1 µM), without a hit: at the top dose activity, negative = active; 390,000 compounds, 0.2% hits; also: potency is read from the fitted curve at half-maximal effect; % of control where 0% means no effect; nearly all actives have a fitted effect of over 65% in size
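Fluorescence increase (Ex 488/Em 500-530) after overnight compound treatment at 37 deg C flags inhibition of Vif-driven A3F-eYFP loss in stable HeLa A3F-eYFP/Vif cells seeded overnight beforehand.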
SW480 rereplic – DNA re-replication induction in SW480 cells. SW480 DNA re-replication, Hoechst DNA content imaging, 48 h. Potency, µM (doses to about 46.1 µM), without a hit: at the highest dose re-replication activation, hits mostly activators. 340,000 compounds, 1.8% hits; also: potency is read from the fitted curve at half-maximal effect; % of control where 0% means no effect; nearly all actives have a fitted effect of over 55% in size
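Readout is total intensity of Hoechst-stained nuclei, excited at 405 nm and collected at 500-530 nm. Compound treatment lasted 48 hr at 37 C in 5% CO2 before staining.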
Vif-A3G inh – Vif-A3G binding inhibition | Q9HC16 | HeLa A3G-eYFP + Vif (tagged APOBEC3G with the HIV-1 protein that degrades it), YFP fluorescence, overnight | Potency, µM (highest dose often 46.1 µM), for inactives: at the top dose activity, negative = active, actives largely listed as inhibitors | 410,000 compounds, 0.076% hits; also: potency is read from the fitted curve at half-maximal effect; % is scaled to controls: 0 for no effect and ±100 for the full control effect; nearly all actives have a fitted effect of over 60% in size
Target sequence (Q9HC16 whole entry, looked up): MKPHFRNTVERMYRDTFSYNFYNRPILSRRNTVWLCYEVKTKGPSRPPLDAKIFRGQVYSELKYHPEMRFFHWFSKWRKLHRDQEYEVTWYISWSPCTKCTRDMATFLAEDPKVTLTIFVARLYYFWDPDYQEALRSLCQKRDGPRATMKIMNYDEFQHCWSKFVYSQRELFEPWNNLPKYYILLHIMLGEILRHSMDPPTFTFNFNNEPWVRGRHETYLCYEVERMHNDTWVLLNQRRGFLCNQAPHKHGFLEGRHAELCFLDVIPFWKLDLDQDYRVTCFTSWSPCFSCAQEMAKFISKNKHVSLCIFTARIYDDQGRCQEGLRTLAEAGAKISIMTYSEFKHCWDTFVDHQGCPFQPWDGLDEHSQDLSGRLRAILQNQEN
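Read-out is eYFP fluorescence (Ex 488/Em 500-530) from Vif-expressing HeLa A3G-eYFP cells; more signal means A3G escaped Vif-mediated degradation. Cells plated overnight, compound pinned in, incubated overnight at 37 deg C.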
IL-1B inflam inh – inflammasome signaling inhibition, IL-1 beta readout; THP-1 LPS/ATP IL-1B secretion, AlphaLISA, 16 h; hits give low values; 360,000 compounds, 4.7% hits; activity change, % at 57.5 µM; in the data active = activity change below about -50%; inconclusive = mostly about -30% to -49%; also: % is scaled to controls: 0 for no effect and ±100 for the full control effect
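THP-1 cells pretreated 1 hr with compounds (up to 57.5 uM final), then stimulated with LPS (250 ng/mL final) plus ATP (1.25 mM final); secreted IL-1B measured by AlphaLISA after 16 hr, decreased signal indicating inhibition.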
Giardia killer – Giardia lamblia killing | Giardia lamblia trophozoite viability | activity change, % at 7.66 µM, hits read low | 340,000 compounds, 0.15% hits | AID 540267; in the data active = activity change below about -80%; inconclusive = between about -30% and that limit;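 also: parasites exposed to compound for two days anaerobically before the ATP read; % is scaled to controls: 0 for no effect and ±100 for the full control effect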
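Giardia trophozoites, 100 cells per well, were exposed to compounds for 48 hrs at 37 deg C under anaerobic conditions; viability was then read as ATP content by bioluminescence after 15-30 min at room temperature.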
MCF10A rerep – induces DNA re-replication in MCF 10a normal breast cells; MCF 10A DNA re-replication, Hoechst nuclear intensity, 48 h; Potency, µM (doses to about 46.1 µM), for the others: at the highest dose activity, positive = re-replication, actives largely listed as activators; 350,000 compounds, 2.9% hits; AID 624296; also: potency is read from the fitted curve at half-maximal effect; % of control where 0% means no effect; nearly all actives have a fitted effect of over 50% in size
Active calls of the source: *; u = inconclusive; x = no result given; ! = not active in a repeat; [ ] = remark or other dose. Shown are actives, neighbours in structure and some others; about 6.9% of the full set was active somewhere. Unless noted, calls follow the shape of the dose curve; as a rule, active = well fitted curve in the direction sought with a large enough effect; inconclusive = small, poorly fitted or top-dose-only effect, or another doubt; inactive = no such curve, though single readings can be large; an effect the other way counts as inactive or inconclusive.

SMILES | Vif-A3F inh | SW480 rereplic | Vif-A3G inh | IL-1B inflam inh | Giardia killer | MCF10A rerep
COc1ccccc1CNC(=O)Nc1nc(C(N)C(C)C)cs1 (centres undefined) | x | x | -2.6% | -50.9* | x | x
O=C(/C=C/c1cn(-c2ccccc2)nc1-c1cccnc1)c1ccco1 | -21.4% | u | u | -95.9* | -5.8 | u
CC(C)N(C(=O)[C@H]1C[C@H](CC(=O)NCc2cccc(C(F)(F)F)c2)C(=O)N2CCc3c([nH]c4cc(CCC(=O)N(C)C)ccc34)[C@]12C)C(C)C | 5.0% | u | 5.2% | -66.9* | 14.3 | u
Cc1ccc2nc(-c3cc(NC(=O)COc4ccc(C)c(C)c4)ccc3Cl)oc2c1 | 3.6% | x | 4.1% | x | x | x
Cc1ccc(CN(C)C(=O)c2cccc(S(=O)(=O)N3CCN(c4ccccc4)CC3)c2)cc1 | 4.2% | 9.3% | 2.0% | u | 3.2 | -0.9%
CC1(C)CC(=O)c2sc(NC(=O)CCS(=O)(=O)c3ccccc3)nc2C1 | 2.1% | -1.7% | u | -82.1* | 0.9 | 23.1µM*
O=C(c1ccccc1Sc1ccc([N+](=O)[O-])cc1Cl)N1CCOCC1 | 5.5% | 6.1% | -1.8% | -72.0* | -2.1 | -3.1%
COc1cccc(-c2onc3ccc(C4(C)OCCO4)cc23)c1 | 0.3% | 15.6% | -9.1% | -87.1* | 7.8 | 18.4µM*
O=S(=O)(c1ccc(Br)cc1)N1CCCN(Cc2cccc(F)c2)CC1 | 3.9% | 20.6µM*! | -4.8% | -55.6* | -6.0 | u
Cc1ccc(NC(=O)CSc2nc(-c3ccco3)nc3cc(=O)[nH]n23)cc1 | -0.9% | x | -11.3% | x | x | x
O=C(c1ccccc1)c1coc2c1C(=O)c1ccccc1C2=O | -3.6% | 2.4% | 2.3% | -27.7 | 1.9 | u
Cc1cc(C)c2c(n1)SCCN2C(=O)Nc1ccc(C(=O)Nc2ccc(C(C)C)cc2)cc1 | -10.4% | x | 3.9% | x | x | x
Cc1ccc(NC(=S)NCCN(C2CCCCC2)C2CCCC2)cc1C | 0.5% | u | 3.1% | -67.1* | 16.7 | u
COc1ccc(NC(=O)CCCS(=O)(=O)c2nc(-c3ccc(OC)c(OC)c3)cc(C(F)(F)F)n2)cc1OC | 1.0% | x | u | x | -7.9 | x
O=C(N/N=C/c1cn(-c2ccccc2)nc1-c1ccc(F)cc1)c1ccc(Br)o1 | x | -11.3% | -1.2% | -55.9* | -1.0 | -14.8%
O=C(/C=C/c1ccco1)NC(=S)Nc1nc(-c2ccc3ccccc3c2)cs1 | -1.7% | u | u | -5.2 | u | 1.16µM*
COc1ccccc1-c1cc(C(F)(F)F)nc(S(=O)(=O)CCCC(=O)N2CCOCC2)n1 | 2.1% | u | -22.2% | -118.1* | -9.9 | 3.26µM*
Cc1ccc(/C=C2/Sc3ccc(C(=O)N4CCN(c5ccccn5)CC4)cc3NC2=O)cc1 | 1.3% | 19.7% | -0.9% | 12.9 | -4.1 | 8.2µM*
CC(CNC(=O)c1cccnc1)NC(=O)c1cccnc1 (centres undefined) | x | -0.3% | x | x | x | -0.6%
COc1cccc2c1ncc1c(-c3ccc(C)cc3)nn(-c3ccc(F)cc3)c12 | 3.2% | x | -6.5% | x | x | x
CC1CCCCN1C(=O)COC(=O)CSc1ccc(C(N)=O)cc1[N+](=O)[O-] (centres undefined) | -5.0% | 6.51µM* | 0.9% | 16.1 | -11.9 | u
C[C@H]1CN([C@@H](C)CO)C(=O)c2cc(NS(=O)(=O)c3ccc(Cl)cc3)ccc2O[C@@H]1CN(C)CC1CCCCC1 | -17.7% | 27.6%[9.22 µM] | 0.9% | -55.8* | -0.9 | 2.8%
C[N+](C)(CCCCCI)c1ccc(/C=C/c2nc3ccccc3s2)cc1 | x | x | 3.9% | x | x | x
COC(=O)c1ccc(OCC2c3cc(OC)c(OC)cc3CCN2C(=O)c2ccc(F)cc2)cc1 (centres undefined) | -6.5% | x | -0.6% | x | x | x
[O-]/C(=C(\C(=S)Nc1ccc(SC(F)F)cc1)[n+]1ccccc1)c1ccc(Cl)cc1Cl | -9.7% | 10.7% | -7.0% | -68.9* | 18.5 | 13.1%
COc1cccc(C2CC(=O)Nc3cc4c(cc32)OCO4)c1OC(C)C (centres undefined) | -9.4% | x | -17.6% | x | x | x

Screens deposited in PubChem by National Center for Advancing Translational Sciences (NCATS).
